Assay results reported in the supplement of paper PMC10849652.
About 7,900 targets were measured; listed, in parts, are those with a hit and a random draw of the rest. About 0.6% of all pairs of compound and target were hits. Unmarked numbers belong to inactive results.

Assays:
Test in all cases: log2 fold change, soluble protein after heating vs DMSO (PISA); higher = thermal stabilisation; K562 cells, 10 uM, 30 min; active = over 0.2 and 3.5 SD of the protein, either way, in both replicates (recomputed)
[1] = compound: NC(=O)Nc1cc(-c2cccc(F)c2)sc1C(=O)N[C@H]1CCCNC1
Procedure, shortened: (§1)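 Values are thermal stability changes relative to control samples and are taken from duplicates. They are stated as log2 fold changes. Before quantification by TMTpro 16plex LC-MS/MS with equalised channel sums, K562 cells at 2×10^6 cells/mL were treated with 10 μM compound for 30 min, heated in aliquots for 3 min across 48°C-58°C, pooled, extracted in PBS with 0.5% NP-40 at 4°C, and centrifuged at 21,000xg for 90 min to give the soluble supernatant.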

[2] = compound: NC(=O)c1cnc(N[C@@H]2CCCC[C@@H]2N)nc1Nc1cccc(-n2nccn2)c1
Procedure, shortened: as §1

[3] = compound: NC1(c2ccc(-c3nc4ccn5c(=O)[nH]nc5c4cc3-c3ccccc3)cc2)CCC1
Procedure, shortened: as §1

[4] = compound: NCC(=O)Nc1ccc(-n2nc(C(F)(F)F)cc2-c2ccc3c(ccc4ccccc43)c2)cc1
Procedure, shortened: as §1

[5] = compound: Nc1ccccc1NC(=O)c1ccc(CNC(=O)OCc2cccnc2)cc1 [entinostat]
Procedure, shortened: as §1

[6] = compound: O=C(CCCCCCC(=O)Nc1ccccc1)NO [vorinostat]
Procedure, shortened: as §1

[7] = compound: O=C(CCCCCCNC(=O)c1cnc(N(c2ccccc2)c2ccccc2Cl)nc1)NO [citarinostat]
Procedure, shortened: as §1

[8] = compound: O=C(O)c1ccc2c(c1)nc(Nc1cccc(Cl)c1)c1ccncc12 [silmitasertib]
Procedure, shortened: as §1

[9] = compound: O=C1NC(=O)C(c2cnc3ccccn23)=C1c1cn2c3c(cc(F)cc13)CN(C(=O)N1CCCCC1)CC2
Procedure, shortened: as §1

[10] = compound: c1cc(OCCN2CCCCC2)cc(-c2n[nH]c3ccc(-c4nnc[nH]4)cc23)c1
Procedure, shortened: as §1

Chain of UniProt Q9ULX3 (Q9ULX3 whole entry, looked up): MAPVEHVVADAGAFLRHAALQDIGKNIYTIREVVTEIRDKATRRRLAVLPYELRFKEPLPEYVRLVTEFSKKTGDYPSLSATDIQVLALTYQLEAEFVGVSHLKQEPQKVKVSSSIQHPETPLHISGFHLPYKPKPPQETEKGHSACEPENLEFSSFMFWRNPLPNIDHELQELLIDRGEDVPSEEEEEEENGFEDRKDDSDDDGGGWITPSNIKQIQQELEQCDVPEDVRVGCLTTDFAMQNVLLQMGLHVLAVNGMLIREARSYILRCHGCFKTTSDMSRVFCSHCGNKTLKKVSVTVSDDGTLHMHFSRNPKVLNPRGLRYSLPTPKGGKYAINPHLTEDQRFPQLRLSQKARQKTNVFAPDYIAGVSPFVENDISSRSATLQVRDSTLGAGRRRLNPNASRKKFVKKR
Chain of UniProt Q9HCE1 (Q9HCE1 whole entry, looked up): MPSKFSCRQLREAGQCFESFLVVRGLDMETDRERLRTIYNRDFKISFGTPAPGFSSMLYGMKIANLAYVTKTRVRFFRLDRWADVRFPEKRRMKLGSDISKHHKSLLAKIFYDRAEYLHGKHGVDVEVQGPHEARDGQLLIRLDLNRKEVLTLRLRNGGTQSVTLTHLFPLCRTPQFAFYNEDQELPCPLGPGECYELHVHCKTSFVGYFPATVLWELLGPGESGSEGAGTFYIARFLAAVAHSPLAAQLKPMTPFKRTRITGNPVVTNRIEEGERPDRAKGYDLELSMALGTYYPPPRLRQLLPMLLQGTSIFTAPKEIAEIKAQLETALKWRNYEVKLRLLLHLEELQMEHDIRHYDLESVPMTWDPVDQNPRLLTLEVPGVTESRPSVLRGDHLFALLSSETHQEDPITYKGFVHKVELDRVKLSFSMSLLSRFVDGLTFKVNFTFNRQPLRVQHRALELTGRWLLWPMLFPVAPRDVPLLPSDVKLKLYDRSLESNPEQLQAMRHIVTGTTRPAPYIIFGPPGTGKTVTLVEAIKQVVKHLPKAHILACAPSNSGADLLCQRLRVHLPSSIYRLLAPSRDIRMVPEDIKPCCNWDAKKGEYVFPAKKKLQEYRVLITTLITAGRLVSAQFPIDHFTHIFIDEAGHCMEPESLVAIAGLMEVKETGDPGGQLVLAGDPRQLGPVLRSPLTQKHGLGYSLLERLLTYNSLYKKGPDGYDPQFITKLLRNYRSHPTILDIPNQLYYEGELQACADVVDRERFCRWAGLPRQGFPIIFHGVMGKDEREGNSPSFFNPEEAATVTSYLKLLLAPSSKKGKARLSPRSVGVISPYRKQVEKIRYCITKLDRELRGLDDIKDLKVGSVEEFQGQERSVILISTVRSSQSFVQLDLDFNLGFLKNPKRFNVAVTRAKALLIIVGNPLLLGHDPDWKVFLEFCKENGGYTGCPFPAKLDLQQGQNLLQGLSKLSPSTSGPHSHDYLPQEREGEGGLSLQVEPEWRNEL
Chain of UniProt Q15003 (Q15003 whole entry, looked up): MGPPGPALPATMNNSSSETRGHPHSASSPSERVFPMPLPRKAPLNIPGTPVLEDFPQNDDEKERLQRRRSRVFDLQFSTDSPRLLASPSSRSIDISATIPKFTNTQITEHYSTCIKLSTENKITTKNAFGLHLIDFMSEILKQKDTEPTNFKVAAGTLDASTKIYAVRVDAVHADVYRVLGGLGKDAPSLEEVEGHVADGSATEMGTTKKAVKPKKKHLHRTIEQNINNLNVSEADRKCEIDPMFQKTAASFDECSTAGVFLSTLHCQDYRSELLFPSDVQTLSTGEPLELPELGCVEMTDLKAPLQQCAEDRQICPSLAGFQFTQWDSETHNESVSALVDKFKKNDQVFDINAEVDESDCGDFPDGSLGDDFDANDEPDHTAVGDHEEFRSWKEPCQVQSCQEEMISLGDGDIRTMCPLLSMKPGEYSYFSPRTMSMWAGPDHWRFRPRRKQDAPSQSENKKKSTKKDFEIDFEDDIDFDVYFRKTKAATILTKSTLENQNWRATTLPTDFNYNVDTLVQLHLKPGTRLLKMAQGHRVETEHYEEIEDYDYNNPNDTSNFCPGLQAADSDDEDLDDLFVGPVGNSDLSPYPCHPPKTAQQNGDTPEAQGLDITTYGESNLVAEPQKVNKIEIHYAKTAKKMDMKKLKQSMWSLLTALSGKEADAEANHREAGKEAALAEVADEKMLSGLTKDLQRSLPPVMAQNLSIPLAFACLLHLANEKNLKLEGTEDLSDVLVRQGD
Chain of UniProt P30419 (P30419 whole entry, looked up): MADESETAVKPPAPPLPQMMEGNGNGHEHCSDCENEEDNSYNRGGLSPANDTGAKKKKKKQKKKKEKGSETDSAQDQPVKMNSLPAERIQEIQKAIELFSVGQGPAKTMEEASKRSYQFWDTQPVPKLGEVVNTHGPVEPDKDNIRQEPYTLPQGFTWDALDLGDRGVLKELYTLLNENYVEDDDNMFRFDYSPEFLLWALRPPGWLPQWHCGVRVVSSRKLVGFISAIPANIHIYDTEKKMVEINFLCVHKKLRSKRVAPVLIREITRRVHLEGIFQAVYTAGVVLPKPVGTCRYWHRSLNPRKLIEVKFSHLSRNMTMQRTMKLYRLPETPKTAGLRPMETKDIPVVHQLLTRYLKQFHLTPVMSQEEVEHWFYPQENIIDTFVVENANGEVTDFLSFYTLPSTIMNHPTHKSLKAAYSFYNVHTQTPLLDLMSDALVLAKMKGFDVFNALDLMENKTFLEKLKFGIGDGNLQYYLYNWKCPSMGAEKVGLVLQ
Chain of UniProt P49757 (P49757 whole entry, looked up): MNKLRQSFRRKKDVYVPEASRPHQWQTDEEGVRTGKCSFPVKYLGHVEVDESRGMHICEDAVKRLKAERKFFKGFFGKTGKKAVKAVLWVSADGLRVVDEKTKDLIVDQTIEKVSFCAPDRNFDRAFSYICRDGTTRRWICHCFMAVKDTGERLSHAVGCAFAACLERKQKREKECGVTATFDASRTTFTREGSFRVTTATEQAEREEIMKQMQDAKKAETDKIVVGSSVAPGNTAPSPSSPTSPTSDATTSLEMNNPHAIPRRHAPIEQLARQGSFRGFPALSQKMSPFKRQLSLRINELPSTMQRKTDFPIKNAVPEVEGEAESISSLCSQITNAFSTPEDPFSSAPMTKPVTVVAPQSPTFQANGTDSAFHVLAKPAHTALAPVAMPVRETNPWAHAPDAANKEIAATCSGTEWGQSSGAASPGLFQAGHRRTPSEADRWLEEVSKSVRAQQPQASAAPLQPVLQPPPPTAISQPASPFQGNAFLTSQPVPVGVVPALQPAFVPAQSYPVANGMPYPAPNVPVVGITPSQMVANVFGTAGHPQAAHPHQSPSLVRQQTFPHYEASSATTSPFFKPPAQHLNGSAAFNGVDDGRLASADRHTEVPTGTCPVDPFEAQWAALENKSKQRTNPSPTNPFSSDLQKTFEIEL
Chain of UniProt P51956 (P51956 whole entry, looked up): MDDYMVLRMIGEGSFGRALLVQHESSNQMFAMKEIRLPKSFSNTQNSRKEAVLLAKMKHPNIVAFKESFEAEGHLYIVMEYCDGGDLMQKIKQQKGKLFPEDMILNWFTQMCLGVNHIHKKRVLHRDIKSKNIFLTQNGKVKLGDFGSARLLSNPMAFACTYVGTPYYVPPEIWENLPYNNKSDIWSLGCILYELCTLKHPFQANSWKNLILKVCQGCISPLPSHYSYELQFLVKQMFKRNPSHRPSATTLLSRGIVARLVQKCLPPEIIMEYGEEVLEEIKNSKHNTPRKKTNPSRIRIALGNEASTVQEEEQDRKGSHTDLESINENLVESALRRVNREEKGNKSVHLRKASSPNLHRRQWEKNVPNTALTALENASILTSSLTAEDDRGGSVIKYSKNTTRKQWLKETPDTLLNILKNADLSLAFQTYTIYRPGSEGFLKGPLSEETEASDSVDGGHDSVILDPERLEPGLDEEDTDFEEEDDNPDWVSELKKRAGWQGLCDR
Chain of UniProt O00217 (O00217 whole entry, looked up): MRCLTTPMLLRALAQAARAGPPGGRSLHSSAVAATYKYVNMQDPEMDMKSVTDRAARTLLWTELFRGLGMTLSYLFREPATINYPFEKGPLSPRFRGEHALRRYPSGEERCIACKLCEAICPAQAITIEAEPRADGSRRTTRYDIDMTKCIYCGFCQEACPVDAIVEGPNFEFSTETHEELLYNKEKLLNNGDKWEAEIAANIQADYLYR
Chain of UniProt Q96IV0 (Q96IV0 whole entry, looked up): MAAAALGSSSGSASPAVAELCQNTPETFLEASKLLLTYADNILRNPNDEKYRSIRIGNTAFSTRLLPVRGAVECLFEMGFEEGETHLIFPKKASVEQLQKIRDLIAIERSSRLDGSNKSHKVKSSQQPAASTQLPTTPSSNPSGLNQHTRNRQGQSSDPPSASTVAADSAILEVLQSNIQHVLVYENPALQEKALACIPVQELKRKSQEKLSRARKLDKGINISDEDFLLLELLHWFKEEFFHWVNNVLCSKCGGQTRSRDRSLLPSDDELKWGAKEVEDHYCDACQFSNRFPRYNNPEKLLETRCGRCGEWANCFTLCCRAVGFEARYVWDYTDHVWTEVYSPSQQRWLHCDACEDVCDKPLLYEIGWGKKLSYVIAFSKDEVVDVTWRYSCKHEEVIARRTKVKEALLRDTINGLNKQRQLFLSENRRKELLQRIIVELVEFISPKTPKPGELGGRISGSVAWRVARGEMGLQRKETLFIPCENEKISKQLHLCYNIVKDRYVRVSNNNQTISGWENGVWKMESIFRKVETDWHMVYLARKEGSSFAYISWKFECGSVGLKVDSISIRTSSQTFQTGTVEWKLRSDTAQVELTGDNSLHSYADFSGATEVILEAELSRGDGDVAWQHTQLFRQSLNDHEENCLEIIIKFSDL
Chain of UniProt Q330K2 (Q330K2 whole entry, looked up): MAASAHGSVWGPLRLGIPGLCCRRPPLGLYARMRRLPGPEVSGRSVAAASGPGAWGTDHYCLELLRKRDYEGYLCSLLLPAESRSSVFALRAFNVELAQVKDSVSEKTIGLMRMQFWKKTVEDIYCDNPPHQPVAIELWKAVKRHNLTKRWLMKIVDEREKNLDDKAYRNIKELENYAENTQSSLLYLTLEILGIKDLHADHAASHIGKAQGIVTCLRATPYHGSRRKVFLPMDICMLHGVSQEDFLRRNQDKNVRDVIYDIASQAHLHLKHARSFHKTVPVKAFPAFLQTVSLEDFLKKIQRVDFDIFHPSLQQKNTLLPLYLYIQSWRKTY

Target	log2 fold change [1]	log2 fold change [2]	log2 fold change [3]	log2 fold change [4]	log2 fold change [5]	log2 fold change [6]	log2 fold change [7]	log2 fold change [8]	log2 fold change [9]	log2 fold change [10]
NOB1 (UniProt Q9ULX3)	-0.032	0.002	-0.041	-0.021	0.047	0.093	-0.003	-0.096	0.062	0.038
NUMB (UniProt P49757)	-0.088	-0.022	-0.002	-0.003	-0.041	0.037	0.009	0.007	-0.097	-0.032
PAFAH1B3 (UniProt Q15102)	-0.036	-0.012	-0.066	-0.019	0.057	0.043	-0.045	-0.045	-0.108	-0.028
MRPS6 (UniProt P82932)	0.023	0.009	-0.133	0.003	0.03	0.108	0.079	-0.036	-0.042	-0.031
MSH2 (UniProt P43246)	-0.069	-0.06	-0.109	-0.138	0.074	0.032	0.089	0.037	-0.091	-0.003
MXRA7 (UniProt P84157)	-0.097	0.037	0.037	-0.302 (active)	0.008	0.003	-0.006	0.028	-0.013	0.061
MSH3 (UniProt P20585)	-0.175	-0.001	-0.126	-0.007	-0.032	-0.017	0.031	0.034	-0.069	-0.019
MOV10 (UniProt Q9HCE1)	0.007	0.031	0.178	0.018	0.016	-0.02	-0.054	0.133	0.187	-0.164
MRPS22 (UniProt P82650)	-0.008	0.031	-0.098	0.006	0.027	0.131	0.035	-0.071	-0.069	-0.006
MKRN2 (UniProt Q9H000)	-0.007	0	0.094	-0.044	0.104	0.228	0.042	0.047	0.052	-0.129
MRPL46 (UniProt Q9H2W6)	-0.067	0.009	0.023	-0.014	-0.003	0.011	0.007	0.005	0.028	-0.062
NGLY1 (UniProt Q96IV0)	-0.073	0.059	-0.151	-0.109	0.025	0.008	0.079	0.079	0.059	-0.059
MRPL34 (UniProt Q9BQ48)	0.02	0.018	0.045	0.095	-0.041	0.035	0.004	0.053	0.09	-0.175
NCAPH (UniProt Q15003)	-0.086	-0.036	-0.092	-0.043	0.038	0.029	0.029	0.098	0	-0.009
MRPS27 isoform 2 (UniProt Q92552)	0.067	-0.015	-0.105	-0.007	0.011	0.104	0.08	-0.04	0.049	-0.012
MRPS5 (UniProt P82675)	0.009	0.034	-0.057	0.013	0	0.125	0.023	-0.043	-0.039	-0.018
NDUFA9 (UniProt Q16795)	-0.025	-0.089	-0.112	-0.091	0.039	0.065	0.037	-0.016	-0.104	0.017
NDUFS8 (UniProt O00217)	-0.049	-0.042	-0.163	-0.018	0.065	0.019	0.024	-0.019	-0.052	-0.041
NUDT21 (UniProt O43809)	-0.042	-0.002	0.049	-0.007	0.037	-0.078	0.029	-0.124	0.062	-0.131
NSMCE2 (UniProt Q96MF7)	0.065	-0.027	-0.008	-0.046	-0.115	0.128	-0.04	0.055	-0.068	-0.069
NDUFB10 (UniProt O96000)	-0.062	-0.06	-0.054	-0.022	-0.034	-0.053	0.031	0.021	-0.018	-0.006
NMT1 (UniProt P30419)	-0.006	-0.043	-0.052	-0.129	0.008	0.031	-0.012	-0.015	0.022	-0.52 (active)
NARS2 (UniProt Q96I59)	-0.05	0.057	-0.142	-0.02	0.012	0	0.043	-0.04	-0.064	-0.026
OXA1L (UniProt Q15070)	0.019	-0.021	-0.04	-0.025	-0.021	0.005	0.017	0.02	-0.038	0.113
MRPS31 (UniProt Q92665)	-0.001	0.03	-0.05	0	-0.011	-0.039	0.008	-0.012	-0.036	-0.083
NEK3 (UniProt P51956)	0.09	0.156	-0.119	0.011	0.016	-0.256	0.099	0.043	-0.017	-0.063
MSH6 (UniProt P52701)	-0.033	-0.091	-0.213	-0.191	0.229	0.273	0.347	0.14	-0.169	0.097
NDUFAF6 (UniProt Q330K2)	0	-0.152	-0.291	0	0.026	0.122	0.086	-0.02	-0.065	-0.031
MORC3 (UniProt Q14149)	0.024	-0.047	-0.241	-0.22	-0.021	-0.159	-0.118	0.201	-0.066	0.089
MNAT1 (UniProt P51948)	-0.055	-0.039	0.005	-0.058	-0.028	-0.003	0.078	-0.015	-0.047	-0.036
